Assay outcomes: PubChem, National Center for Advancing Translational Sciences (NCATS)
RORg inh: inhibitors of mouse ROR gamma transcriptional activity; Drosophila S2 Gal4-RORgamma UAS-luciferase reporter, 20 h; Potency, µM (highest dose often 53.6 µM), for the others: at the highest dose activity change, negative = inhibition, most hits filed as inhibitors; 310,000 tested, 5.4% active; AID 2551; note: % is set by controls: 0 for no effect and ±100 for the full control effect; nearly all actives have a fitted effect of over 60% in size
Target sequence (P51450 whole entry, looked up, the tested form may be a part): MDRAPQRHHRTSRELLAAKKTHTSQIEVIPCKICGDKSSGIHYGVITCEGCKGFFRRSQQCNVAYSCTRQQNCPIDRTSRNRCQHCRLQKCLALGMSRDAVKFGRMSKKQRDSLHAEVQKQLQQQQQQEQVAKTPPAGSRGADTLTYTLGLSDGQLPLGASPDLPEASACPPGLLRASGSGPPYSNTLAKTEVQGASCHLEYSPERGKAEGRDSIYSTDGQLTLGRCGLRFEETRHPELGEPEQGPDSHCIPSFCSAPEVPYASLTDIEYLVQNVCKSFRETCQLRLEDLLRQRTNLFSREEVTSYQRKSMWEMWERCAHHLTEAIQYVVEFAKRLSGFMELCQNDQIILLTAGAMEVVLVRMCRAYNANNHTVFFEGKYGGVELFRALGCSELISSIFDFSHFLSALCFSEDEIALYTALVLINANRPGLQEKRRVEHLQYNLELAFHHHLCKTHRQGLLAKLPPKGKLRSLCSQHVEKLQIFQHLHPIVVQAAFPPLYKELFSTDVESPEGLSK
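Using a luciferase readout, inhibitors were identified by reduced reporter activity in Drosophila cells coexpressing a copper-inducible Gal4–ROR gamma fusion and UAS-driven Photinus luciferase, incubated 20 hr after 700 uM copper sulfate.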
GLP1R inv ag: inverse agonists of human GLP-1 receptor; P43220; HEK293 GLP-1R CRE-luciferase, luminescence, 24 h; GLP-1R form is constitutively active; Potency, µM (top dose mostly 38.3 µM), for the others: at the top dose activity change, negative = inhibition, usual class: inhibitors; 410,000 tested, 1.6% active; AID 624417; note: % is set by controls: 0 for no effect and ±100 for the full control effect; nearly all actives have a fitted effect of over 55% in size
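Assay principle: reduced luminescence from a cAMP-responsive reporter in HEK293 cells co-expressing a constitutively active GLP-1R. Conditions: 24 hr compound incubation, 37 deg C, 5% CO2.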
GLP1R ag: GLP-1 receptor (human) agonism | P43220 | HEK293 GLP-1R CRE-luciferase, luminescence, 4-6 h; cells express a hypersensitive GLP-1R form | Potency, µM (series often up to 45.6 µM), for the others: top-dose activation, most hits filed as activators | 380,000 tested, 0.007% active; note: % of control where 0% means no effect
Gal4-VP16 FLuc: inhibits Gal4-VP16 luciferase reporter, ROR gamma counter-screen | Drosophila S2 Gal4-VP16 UAS-luciferase, luminescence, 20 h | Potency, µM (highest dose often 53.6 µM), for the others: at the top dose activity, negative = inhibition, usual class: inhibitors | 310,000 tested, 3.5% active;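 note: Gal4-VP16 expression switched on by copper sulfate through the metallothionein promoter; % is set by controls: 0 for no effect and ±100 for the full control effect; nearly all actives have a fitted effect of over 50% in size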
HEK293 tox: cytotoxic in the GLP-1 receptor inverse agonist counter-screen; HEK293 cAMP-luciferase reporter cells, luminescence, 24 h; Potency, µM (series often up to 38.3 µM), for inactives: at the highest dose activity change, negative = inhibition, usual class: inhibitors; 410,000 tested, 0.13% active; AID 624418;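 note: loss of luciferase light is scored as toxicity; % is set by controls: 0 for no effect and ±100 for the full control effect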
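Luminescence readout: signal drop marks cytotoxicity. Plated cells grew 12 h at 37 °C, 5% CO2, received 23 nL compound for 24 h, then got luciferase reagent, read after 12 min at RT.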
The depositor's hits bear a star; ? = inconclusive; · = no result given; [ ] = remark or other dose. Most compounds without a hit are left out; they make up all but 5.9% or so of the library. Calls come from the whole dose curve; as a rule, active = well fitted curve in the direction sought with a large enough effect; inconclusive = small, poorly fitted or top-dose-only effect, or another doubt; inactive = no such curve, though single readings can be large; an effect the other way counts as inactive or inconclusive. Potency is the fitted concentration of half-maximal effect.

SMILES	RORg inh	GLP1R inv ag	GLP1R ag	Gal4-VP16 FLuc	HEK293 tox
CCC1=C2CC[C@H]3C(=O)N(c4ccccc4)C(=O)[C@H]3[C@H]2[C@@]2(Cc3ccccc3)C(=NCCc3c[nH]c4ccccc34)OC(=O)N2C1=O	10.5%	·	·	-8.1%	·
O=C(NCCc1ccc(O)cc1)c1ccc(Cl)cc1	1.58µM*	-12.3%	-0.1%	?	-11.5%
Cn1c(=O)c2c(ncn2CC(=O)Nc2cccc(Cl)c2Cl)n(C)c1=O	·	-5.3%	·	·	3.8%
COc1cc2c(cc1OC)-c1cc3cc(OC)c(OC)cc3c(=O)n1CC2	?	·	·	-27.9%	·
Cc1nc(SCC(=O)c2cccc([N+](=O)[O-])c2)n[nH]1	12.6µM*	0.4%	-20.4%	?	-13.6%
COc1ccc(C(=O)N/N=C/C(Br)=C/c2ccccc2)cc1	3.55µM*	7.2%	9.0%	15.8µM*	6.0%
Cc1ccc(C(=O)NC(=S)N2CCN(c3cc(C)ccc3C)CC2)cc1	1µM*	?	-12.0%	1µM*	?
COc1cccc(/C=N/Nc2ccc(S(=O)(=O)O)cc2)c1O	-24.4%	10.1%	0.9%	-13.9%	7.5%
CCOc1ccccc1NC(=S)NC1CC2CCC1C2 (configuration not stated)	2.82µM*	?	-2.2%	7.08µM*	?
CCc1ccc(OCc2n[nH]c(=S)n2C(C)CCCC(C)C)cc1 (configuration not stated)	6.31µM*	?	-2.8%	-22.2%	-22.0%
Cc1oc(-c2ccc(Cl)cc2)nc1CN1CCCC(C(=O)NCc2ccccc2)C1 (configuration not stated)	·	?	·	·	-8.6%
C[C@H]1C[C@@H]2[C@H]([C@@H](O)C[C@@]3(C)[C@H]2CC[C@]3(O)C(=O)COC(=O)CCC(=O)O)[C@@]2(C)C=CC(=O)C=C12	·	·	24.5%	·	·
CCCCOc1cccc(C(=O)Nc2sc3c(c2C(=O)OCC)CCCC3)c1	·	9.1%	·	·	4.9%
N#C/C(=C(/O)c1cccs1)c1nnc2n1CCCCC2	10µM*	56.2%	-5.3%	?	9.9%
Cc1cs/c(=N/C(=S)Nc2ccccc2)n1C	1.58µM*	-0.7%	-7.5%	10µM*	-9.7%
Cc1c(-c2nc(-c3ccc4c(c3)OCO4)no2)nnn1-c1cccc(C(F)(F)F)c1	·	4.6%	·	·	-8.9%
Cc1ccc(S(=O)(=O)Nc2ccc(-c3ccc(N4CCCCCC4)nn3)cc2)cc1C	·	6.2%	·	·	1.6%
Cc1ccc2c(Cl)cc(Cl)c(OCC(=O)Nc3cccc(S(=O)(=O)N(C)C)c3)c2n1	5.01µM*	-0.9%	-0.1%	10µM*	-26.9%
O=C(NNC1=C(C(=O)C(F)(F)F)CCC1)c1ccccc1Cl	5.62µM*	?	8.9%	6.31µM*	?
CCn1c(SCc2ccc(Cl)cc2Cl)nc2nc3c(cc2c1=O)CCCC3	7.08µM*	0.0%	0.4%	6.0%	-17.7%
CCCn1c(=S)[nH]c2cc(C(=O)N3CCN(C4CCCCC4)CC3)ccc2c1=O	10µM*	-11.1%	4.1%	-12.0%	-16.0%
COc1ccc(-c2cc(C(F)(F)F)n3nc(C)c(-c4ccccc4)c3n2)cc1OC	·	4.0%	0.1%	·	2.1%
CCOC(=O)c1ccc(NC(=S)N2CCSC2c2c(F)cc(F)cc2F)cc1 (configuration not stated)	12.6µM*	?	-4.1%	?	15.0%
Cc1nn(-c2ccccc2)c(C)c1/C=N/n1c(-c2ccncc2)n[nH]c1=S	-28.4%	-4.2%	9.6%	0.7%	5.0%
CC(=O)Oc1ccc(/C=C/C(=O)CC2OC(Oc3cc(OC(C)=O)c4c(c3)O[C@@H](c3ccc(OC(C)=O)cc3)CC4=O)C(OC(C)=O)C(OC(C)=O)C2OC(C)=O)cc1 (some centres not stated)	13.6%	·	·	1.0%	·
SMILES	RORg inh	GLP1R inv ag	GLP1R ag	Gal4-VP16 FLuc	HEK293 tox
CC(C)c1nn2c(=O)cc(COC(=O)c3cccc(NC(=O)COc4ccc(F)cc4)c3)nc2s1	·	-49.5%	·	·	-7.7%
CN[C@@H]1[C@H](O[C@@H]2O[C@H](C)[C@@](O)(CO)[C@H]2O[C@H]2[C@H](O)[C@H](O)[C@H](N=C(N)N)[C@@H](O)[C@@H]2N=C(N)N)O[C@@H](CO)[C@H](O)[C@H]1O	-15.5%	·	·	-0.5%	·
CCCCn1c(=O)c2[nH]c(C34CC5CC(CC3C5)C4)nc2n(CCCO)c1=O	?	·	·	-16.7%	·
CC[C@H](C)[C@H](NC(=O)[C@H](Cc1ccc(O)cc1)NC(=O)[C@@H](NC(=O)[C@H](CCCN=C(N)N)NC(=O)[C@@H](N)CC(=O)O)C(C)C)C(=O)N[C@@H](Cc1ccc(N)cc1)C(=O)N1CCC[C@H]1C(=O)N[C@@H](Cc1ccccc1)C(=O)O	-18.4%	·	·	-8.4%	·
O=C(Cn1cc(S(=O)(=O)N2CCN(c3ccccc3F)CC2)c2ccccc2c1=O)Nc1cccc(C(F)(F)F)c1	·	-25.4%	-6.3%	·	-1.5%
COc1ccc(C(=O)N/N=C/c2ccc3cccc(O)c3n2)cc1	1.41µM*	15.7%	0.6%	3.98µM*	-29.5%
CC(C)[C@H](NC(=O)[C@H](CCCCN)NC(=O)[C@@H](NC(=O)[C@@H]1CCCN1C(=O)[C@H](CCCN=C(N)N)NC(=O)[C@H](CCCN=C(N)N)NC(=O)[C@H](CCCCN)NC(=O)[C@H](CCCCN)NC(=O)CNC(=O)[C@@H](NC(=O)[C@@H]1CCCN1C(=O)[C@@H](N)CCCCN)C(C)C)C(C)C)C(=O)N[C@@H](Cc1ccc(O)cc1)C(=O)N1CCC[C@H]1C(=O)O	-23.0%	·	·	-6.3%	·
C=CCOc1c(CNc2nccs2)cccc1OCC	11.2µM*	-11.6%	0.2%	?	-11.4%
COc1ccc(O[C@H]2C=C[C@@H](c3ccccc3)O[C@H]2COC(=O)CC/C(C)=N/OCC[C@@H]2C=C[C@H](OC(C)=O)[C@H](COC(C)=O)O2)cc1	8.4%[10 µM]	·	·	-3.6%[10 µM]	·
Cc1cc(-c2csc(NC(=O)c3ccc(S(=O)(=O)N(C)C)cc3)n2)c(C)n1-c1ccccc1	-26.3%	4.6%	-0.5%	0.1%	-14.3%
CC(C)N(Cc1nc(-c2ccccc2)no1)C(=O)c1ccc(Cl)cc1	?	11.2µM*	1.2%	-0.6%	0.7%
Cc1n[nH]c(=S)n1-c1ccccc1	?	5.1%	4.3%	-20.0%	-13.3%
S=C(Nc1ccc(Cl)cc1)NC1CCCCC1	3.55µM*	10µM*	11.9%	15.8µM*	?
CCc1ccc(OCC(=O)NC(=S)Nc2cccc(CO)c2)c(Br)c1	11.2µM*	-2.9%	8.0%	10µM*	-20.5%
CC1CN(S(=O)(=O)c2ccc(C(=O)Nc3nc(-c4cc5ccccc5o4)cs3)cc2)CC(C)O1 (configuration not stated)	?	-29.8%	3.8%	2.82µM*	-6.0%
C=C1CCN(C(Cc2ccccc2)C(=O)Nc2ccc(OC)cc2)S(=O)(=O)c2ccccc21 (configuration not stated)	-30.4%	·	·	-6.3%	·
Cc1cc(/C=N/n2cnnc2)c(C)n1-c1ccc(OCc2ccc(Cl)cc2)cc1	2.82µM*	22.8%	7.9%	?	?
